Assay [1] concerns the target T1, Mitogen-activated protein kinase 12 (Homo sapiens) (UniProt P53778).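 Note: values are averaged p38gamma kinase inhibition readings, compounds tested at 1 µM.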
T1 sequence (whole entry): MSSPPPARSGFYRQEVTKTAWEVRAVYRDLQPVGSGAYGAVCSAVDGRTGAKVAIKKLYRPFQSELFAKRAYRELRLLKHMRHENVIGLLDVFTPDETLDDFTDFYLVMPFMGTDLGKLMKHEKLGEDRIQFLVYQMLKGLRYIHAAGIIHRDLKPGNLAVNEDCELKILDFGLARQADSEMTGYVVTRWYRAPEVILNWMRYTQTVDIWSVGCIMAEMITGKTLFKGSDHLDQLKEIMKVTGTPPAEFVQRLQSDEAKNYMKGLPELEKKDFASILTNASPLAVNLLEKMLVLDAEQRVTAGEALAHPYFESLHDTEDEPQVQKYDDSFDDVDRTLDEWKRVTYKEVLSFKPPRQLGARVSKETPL
The following applies: at 1 µM.

The target in assay [2] is SRSF protein kinase 1 (Homo sapiens) (UniProt Q96SB4). Conditions: at 0.1 µM.
The target is the same in assay [3]. The following applies: at 1 µM.
Assay [4] concerns the target Phosphatidylinositol 4,5-bisphosphate 3-kinase catalytic subunit alpha isoform (Homo sapiens) (UniProt P42336). The following applies: at 0.1 µM.
Assay [5] shares this target. Conditions: at 1 µM.
Assay [6] has as its target T2, Phosphatidylinositol 4,5-bisphosphate 3-kinase catalytic subunit delta isoform (Homo sapiens) (UniProt O00329).
T2 sequence (whole entry): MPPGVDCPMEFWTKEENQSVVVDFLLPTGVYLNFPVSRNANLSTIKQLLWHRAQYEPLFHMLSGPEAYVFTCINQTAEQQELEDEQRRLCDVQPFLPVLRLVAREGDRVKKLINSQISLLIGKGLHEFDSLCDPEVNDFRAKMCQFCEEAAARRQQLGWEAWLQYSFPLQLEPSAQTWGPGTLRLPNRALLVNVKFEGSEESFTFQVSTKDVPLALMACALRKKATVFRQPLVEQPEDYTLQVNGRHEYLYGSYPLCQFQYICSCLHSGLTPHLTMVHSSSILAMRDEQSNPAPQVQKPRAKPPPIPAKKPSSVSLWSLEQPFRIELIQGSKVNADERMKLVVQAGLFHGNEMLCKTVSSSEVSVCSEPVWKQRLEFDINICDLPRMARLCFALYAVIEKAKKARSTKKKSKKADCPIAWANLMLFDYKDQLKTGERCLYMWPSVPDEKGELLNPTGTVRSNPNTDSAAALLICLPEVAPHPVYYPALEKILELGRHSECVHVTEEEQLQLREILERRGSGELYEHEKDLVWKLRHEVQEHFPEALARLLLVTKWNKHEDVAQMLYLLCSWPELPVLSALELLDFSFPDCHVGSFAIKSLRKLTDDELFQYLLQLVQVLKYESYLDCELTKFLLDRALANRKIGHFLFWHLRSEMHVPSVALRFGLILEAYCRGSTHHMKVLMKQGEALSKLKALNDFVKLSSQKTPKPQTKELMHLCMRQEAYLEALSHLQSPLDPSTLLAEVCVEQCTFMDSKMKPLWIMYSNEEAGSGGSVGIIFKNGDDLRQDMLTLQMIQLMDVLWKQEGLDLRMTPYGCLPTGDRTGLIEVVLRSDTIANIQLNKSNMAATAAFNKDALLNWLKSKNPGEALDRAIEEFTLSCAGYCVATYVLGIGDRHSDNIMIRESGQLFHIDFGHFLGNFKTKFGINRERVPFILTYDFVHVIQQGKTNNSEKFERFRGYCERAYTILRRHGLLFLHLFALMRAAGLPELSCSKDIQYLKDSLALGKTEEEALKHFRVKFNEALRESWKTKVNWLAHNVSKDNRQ
The following applies: at 0.1 µM.

Assay [7] concerns the target T2, Phosphatidylinositol 4,5-bisphosphate 3-kinase catalytic subunit delta isoform (Homo sapiens). Conditions: at 1 µM.
The target in assay [8] is Phosphatidylinositol 4-kinase beta (Homo sapiens) (UniProt Q9UBF8). The following applies: at 0.1 µM.
For assay [9] the target is unchanged. Conditions: at 1 µM.
Assay [10] addresses Sphingosine kinase 1 (Homo sapiens) (UniProt Q9NYA1). The following applies: at 0.1 µM.
Assay [11] shares this target. The following applies: at 1 µM.
Assay [12] deals with T3, Sphingosine kinase 2 (Homo sapiens) (UniProt Q9NRA0).
T3 sequence (whole entry): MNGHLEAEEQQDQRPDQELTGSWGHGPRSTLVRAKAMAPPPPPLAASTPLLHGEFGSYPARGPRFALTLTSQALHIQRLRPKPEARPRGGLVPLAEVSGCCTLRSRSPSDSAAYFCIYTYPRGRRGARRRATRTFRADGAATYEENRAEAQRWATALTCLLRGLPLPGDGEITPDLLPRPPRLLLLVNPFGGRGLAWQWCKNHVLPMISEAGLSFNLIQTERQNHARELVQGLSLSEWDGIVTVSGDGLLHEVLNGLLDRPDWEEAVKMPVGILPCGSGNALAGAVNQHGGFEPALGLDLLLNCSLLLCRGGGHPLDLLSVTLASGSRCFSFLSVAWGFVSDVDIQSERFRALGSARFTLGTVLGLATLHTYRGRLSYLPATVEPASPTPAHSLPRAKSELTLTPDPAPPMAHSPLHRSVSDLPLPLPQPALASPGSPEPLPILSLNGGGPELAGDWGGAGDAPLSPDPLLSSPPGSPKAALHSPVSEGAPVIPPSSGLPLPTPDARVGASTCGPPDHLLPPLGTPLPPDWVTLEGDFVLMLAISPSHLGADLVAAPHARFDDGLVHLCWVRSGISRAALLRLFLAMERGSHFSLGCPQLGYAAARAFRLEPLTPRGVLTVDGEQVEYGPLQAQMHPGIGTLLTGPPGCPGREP
The following applies: at 0.1 µM.

The target of assay [13] is T3, Sphingosine kinase 2 (Homo sapiens). The following applies: at 1 µM.
Assay [14] deals with Casein kinase II subunit alpha (Homo sapiens) (UniProt P68400). Conditions: at 0.1 µM.
Assay [15] has the same target. Conditions: at 1 µM.
Assay [16] has as its target T4, Inhibitor of nuclear factor kappa-B kinase subunit alpha (Homo sapiens) (UniProt O15111).
T4 sequence (whole entry): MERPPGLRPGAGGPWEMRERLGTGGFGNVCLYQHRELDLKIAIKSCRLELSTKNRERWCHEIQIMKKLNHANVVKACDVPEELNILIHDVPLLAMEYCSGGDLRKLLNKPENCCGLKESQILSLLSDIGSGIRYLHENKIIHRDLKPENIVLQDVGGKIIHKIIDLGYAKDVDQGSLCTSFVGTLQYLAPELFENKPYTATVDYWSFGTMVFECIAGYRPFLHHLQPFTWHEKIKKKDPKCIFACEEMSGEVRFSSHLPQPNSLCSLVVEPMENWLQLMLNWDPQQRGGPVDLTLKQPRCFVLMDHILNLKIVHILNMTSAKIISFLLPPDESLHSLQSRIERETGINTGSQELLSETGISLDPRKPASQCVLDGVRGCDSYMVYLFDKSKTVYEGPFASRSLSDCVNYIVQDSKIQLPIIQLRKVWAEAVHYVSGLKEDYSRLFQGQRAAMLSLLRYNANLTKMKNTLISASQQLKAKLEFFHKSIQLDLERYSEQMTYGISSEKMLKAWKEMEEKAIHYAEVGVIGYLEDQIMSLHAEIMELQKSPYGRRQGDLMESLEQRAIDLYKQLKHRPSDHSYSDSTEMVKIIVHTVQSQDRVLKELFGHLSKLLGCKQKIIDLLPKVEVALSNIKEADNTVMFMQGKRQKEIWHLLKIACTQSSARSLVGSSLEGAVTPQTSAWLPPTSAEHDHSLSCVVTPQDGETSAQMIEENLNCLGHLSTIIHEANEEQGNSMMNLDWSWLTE
The following applies: at 0.1 µM.

For assay [17], the target named is T4, Inhibitor of nuclear factor kappa-B kinase subunit alpha (Homo sapiens). The following applies: at 1 µM.
Assay [18] concerns the target T5, Inhibitor of nuclear factor kappa-B kinase subunit beta (Homo sapiens) (UniProt O14920).
T5 sequence (whole entry): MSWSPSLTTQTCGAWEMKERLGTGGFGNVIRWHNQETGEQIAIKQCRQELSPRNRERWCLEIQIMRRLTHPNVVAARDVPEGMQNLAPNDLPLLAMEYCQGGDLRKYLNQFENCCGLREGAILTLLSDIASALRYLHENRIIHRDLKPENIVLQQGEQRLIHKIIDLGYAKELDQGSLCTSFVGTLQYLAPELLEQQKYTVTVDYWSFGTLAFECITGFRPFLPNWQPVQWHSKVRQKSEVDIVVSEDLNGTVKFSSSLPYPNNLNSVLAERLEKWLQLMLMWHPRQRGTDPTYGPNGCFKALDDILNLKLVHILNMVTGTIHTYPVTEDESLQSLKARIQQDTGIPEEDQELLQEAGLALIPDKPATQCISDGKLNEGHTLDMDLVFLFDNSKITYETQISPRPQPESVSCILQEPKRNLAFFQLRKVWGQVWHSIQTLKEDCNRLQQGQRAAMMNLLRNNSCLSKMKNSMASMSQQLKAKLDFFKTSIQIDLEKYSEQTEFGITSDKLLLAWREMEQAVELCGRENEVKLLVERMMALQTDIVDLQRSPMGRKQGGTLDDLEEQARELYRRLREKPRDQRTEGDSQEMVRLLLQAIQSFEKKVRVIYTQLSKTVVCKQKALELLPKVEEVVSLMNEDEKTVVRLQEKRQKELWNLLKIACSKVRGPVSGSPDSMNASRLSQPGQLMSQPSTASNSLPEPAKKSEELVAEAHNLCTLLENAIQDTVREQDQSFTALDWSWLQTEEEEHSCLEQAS
Conditions: at 0.1 µM.

The target in assay [19] is T5, Inhibitor of nuclear factor kappa-B kinase subunit beta (Homo sapiens). The following applies: at 1 µM.
Assay [20] addresses T6, Inhibitor of nuclear factor kappa-B kinase subunit epsilon (Homo sapiens) (UniProt Q14164).
T6 sequence (whole entry): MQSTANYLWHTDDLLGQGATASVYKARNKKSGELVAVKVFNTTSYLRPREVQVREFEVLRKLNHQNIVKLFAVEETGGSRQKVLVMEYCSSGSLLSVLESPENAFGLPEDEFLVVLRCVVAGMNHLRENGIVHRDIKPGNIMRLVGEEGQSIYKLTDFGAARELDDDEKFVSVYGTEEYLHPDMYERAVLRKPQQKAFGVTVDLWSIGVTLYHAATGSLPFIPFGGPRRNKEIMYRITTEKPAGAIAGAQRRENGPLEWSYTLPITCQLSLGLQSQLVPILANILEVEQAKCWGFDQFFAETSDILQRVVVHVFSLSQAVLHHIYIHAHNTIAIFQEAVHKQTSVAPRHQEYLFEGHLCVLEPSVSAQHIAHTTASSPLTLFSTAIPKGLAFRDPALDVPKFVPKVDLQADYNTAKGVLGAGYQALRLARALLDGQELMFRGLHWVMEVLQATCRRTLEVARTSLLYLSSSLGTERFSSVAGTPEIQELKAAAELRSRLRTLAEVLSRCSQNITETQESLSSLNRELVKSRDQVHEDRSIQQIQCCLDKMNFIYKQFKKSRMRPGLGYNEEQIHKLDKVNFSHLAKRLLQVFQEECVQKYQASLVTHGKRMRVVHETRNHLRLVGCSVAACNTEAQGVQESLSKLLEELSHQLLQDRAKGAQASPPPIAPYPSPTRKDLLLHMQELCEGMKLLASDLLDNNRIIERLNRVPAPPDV
The following applies: at 0.1 µM.

As usually defined, the inhibition is the change of the read-out against control, counted positive when it falls.

Sequence of Casein kinase II subunit alpha (Homo sapiens) (P68400 whole entry, looked up): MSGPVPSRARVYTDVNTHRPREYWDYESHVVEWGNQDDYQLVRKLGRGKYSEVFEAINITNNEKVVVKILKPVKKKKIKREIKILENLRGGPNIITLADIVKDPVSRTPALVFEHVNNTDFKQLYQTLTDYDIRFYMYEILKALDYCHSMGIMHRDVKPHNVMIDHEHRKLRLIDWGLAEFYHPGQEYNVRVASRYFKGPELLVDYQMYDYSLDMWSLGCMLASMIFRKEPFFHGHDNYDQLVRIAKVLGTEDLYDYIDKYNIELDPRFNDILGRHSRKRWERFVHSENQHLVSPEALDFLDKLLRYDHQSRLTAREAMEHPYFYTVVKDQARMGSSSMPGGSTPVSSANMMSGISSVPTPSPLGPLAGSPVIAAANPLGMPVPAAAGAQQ
Sequence of Phosphatidylinositol 4-kinase beta (Homo sapiens) (Q9UBF8 2-816 limits assumed): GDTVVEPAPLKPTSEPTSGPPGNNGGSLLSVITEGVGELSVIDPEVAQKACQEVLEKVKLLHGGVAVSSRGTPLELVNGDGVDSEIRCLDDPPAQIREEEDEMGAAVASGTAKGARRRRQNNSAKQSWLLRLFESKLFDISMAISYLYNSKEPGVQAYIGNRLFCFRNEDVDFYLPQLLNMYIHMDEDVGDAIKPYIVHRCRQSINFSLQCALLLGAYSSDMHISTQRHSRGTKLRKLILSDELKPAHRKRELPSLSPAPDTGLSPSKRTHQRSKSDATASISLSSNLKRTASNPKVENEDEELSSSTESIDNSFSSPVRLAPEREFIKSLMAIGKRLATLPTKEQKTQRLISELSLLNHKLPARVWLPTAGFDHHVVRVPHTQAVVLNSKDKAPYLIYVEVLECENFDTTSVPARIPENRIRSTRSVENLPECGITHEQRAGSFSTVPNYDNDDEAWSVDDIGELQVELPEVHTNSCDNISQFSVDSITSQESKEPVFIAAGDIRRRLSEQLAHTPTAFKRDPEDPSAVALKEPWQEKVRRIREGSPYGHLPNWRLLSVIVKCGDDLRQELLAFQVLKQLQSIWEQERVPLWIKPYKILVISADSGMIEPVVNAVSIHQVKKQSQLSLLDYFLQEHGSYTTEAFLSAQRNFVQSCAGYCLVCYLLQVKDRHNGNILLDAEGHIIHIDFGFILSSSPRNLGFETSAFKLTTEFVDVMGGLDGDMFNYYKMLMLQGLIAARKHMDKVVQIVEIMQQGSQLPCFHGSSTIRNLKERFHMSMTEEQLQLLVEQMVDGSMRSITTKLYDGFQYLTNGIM
Sequence of Sphingosine kinase 1 (Homo sapiens) (Q9NYA1 whole entry): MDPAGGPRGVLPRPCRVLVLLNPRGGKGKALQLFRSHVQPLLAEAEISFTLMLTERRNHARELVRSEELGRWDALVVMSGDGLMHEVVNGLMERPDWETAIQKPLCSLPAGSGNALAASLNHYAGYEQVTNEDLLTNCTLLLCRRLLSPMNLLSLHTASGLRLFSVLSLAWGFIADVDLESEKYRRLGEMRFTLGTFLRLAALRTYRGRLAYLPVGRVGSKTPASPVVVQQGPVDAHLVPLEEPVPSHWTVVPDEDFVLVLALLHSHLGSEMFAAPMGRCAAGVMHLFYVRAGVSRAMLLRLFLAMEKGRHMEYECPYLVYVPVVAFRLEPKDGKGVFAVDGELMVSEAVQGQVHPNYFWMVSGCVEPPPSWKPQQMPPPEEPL
Sequence of SRSF protein kinase 1 (Homo sapiens) (Q96SB4 whole entry): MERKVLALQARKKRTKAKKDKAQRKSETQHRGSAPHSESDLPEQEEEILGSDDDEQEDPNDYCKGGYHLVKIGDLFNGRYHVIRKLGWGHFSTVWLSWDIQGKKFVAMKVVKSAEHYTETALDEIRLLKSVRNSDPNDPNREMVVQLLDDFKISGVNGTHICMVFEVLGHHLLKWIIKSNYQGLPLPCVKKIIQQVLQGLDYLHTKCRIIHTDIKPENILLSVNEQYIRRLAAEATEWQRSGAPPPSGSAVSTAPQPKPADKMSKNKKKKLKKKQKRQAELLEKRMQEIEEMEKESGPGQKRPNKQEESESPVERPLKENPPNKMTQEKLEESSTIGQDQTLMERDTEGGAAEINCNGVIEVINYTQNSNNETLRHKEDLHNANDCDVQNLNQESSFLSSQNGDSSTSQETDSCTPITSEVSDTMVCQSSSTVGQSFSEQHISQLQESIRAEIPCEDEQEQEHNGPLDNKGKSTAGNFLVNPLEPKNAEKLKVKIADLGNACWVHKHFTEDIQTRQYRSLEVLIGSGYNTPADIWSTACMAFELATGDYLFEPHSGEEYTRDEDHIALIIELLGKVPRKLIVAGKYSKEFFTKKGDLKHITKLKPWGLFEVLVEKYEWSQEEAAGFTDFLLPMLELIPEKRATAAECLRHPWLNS
Sequence of Phosphatidylinositol 4,5-bisphosphate 3-kinase catalytic subunit alpha isoform (Homo sapiens) (P42336 whole entry, canonical isoform): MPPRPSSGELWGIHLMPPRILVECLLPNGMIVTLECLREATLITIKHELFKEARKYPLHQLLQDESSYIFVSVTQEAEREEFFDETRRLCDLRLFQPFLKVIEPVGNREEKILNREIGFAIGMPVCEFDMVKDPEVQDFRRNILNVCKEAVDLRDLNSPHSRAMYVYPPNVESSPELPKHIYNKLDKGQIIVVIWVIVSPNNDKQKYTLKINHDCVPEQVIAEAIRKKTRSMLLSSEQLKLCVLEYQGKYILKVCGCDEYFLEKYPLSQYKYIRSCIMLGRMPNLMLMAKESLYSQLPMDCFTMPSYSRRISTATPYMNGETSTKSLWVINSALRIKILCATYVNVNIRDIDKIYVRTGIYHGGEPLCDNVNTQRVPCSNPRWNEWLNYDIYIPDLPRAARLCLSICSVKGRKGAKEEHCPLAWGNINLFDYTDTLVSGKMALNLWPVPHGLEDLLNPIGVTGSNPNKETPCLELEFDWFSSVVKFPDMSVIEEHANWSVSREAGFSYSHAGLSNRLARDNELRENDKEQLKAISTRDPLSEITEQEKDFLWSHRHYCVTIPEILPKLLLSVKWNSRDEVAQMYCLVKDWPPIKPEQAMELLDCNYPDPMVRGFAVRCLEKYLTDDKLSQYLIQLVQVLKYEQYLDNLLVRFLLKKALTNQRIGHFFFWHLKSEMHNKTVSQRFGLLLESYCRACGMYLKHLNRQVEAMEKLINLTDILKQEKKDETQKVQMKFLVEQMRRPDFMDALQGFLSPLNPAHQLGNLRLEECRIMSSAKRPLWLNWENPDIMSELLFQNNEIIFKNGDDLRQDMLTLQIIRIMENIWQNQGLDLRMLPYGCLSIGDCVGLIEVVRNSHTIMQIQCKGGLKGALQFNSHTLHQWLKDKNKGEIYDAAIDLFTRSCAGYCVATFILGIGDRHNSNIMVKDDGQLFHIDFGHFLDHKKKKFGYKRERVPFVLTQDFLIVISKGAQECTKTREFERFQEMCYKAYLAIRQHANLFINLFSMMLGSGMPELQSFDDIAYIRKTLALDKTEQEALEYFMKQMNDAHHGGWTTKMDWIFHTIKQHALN

As to `CS(=O)(=O)Nc1ccc(-c2ccc3c(NC(=O)C4CC4)n[nH]c3c2)cc1`, the inhibition in [1] was 2.05%; in assay [2], -1.28%; in [3], -3.34%; in [4], 2.67%; in assay [5], 4.34%; in assay [6] it was 0.92%. Besides, the inhibition in [7] was 1.63%; in assay [8] it was -0.54%; in assay [9], -0.98%; in assay [10], 2.34%; in [11], -3.21%; in assay [12], 1.2%. The inhibition was 0% in assay [13]; 2.09% in [14]; 0.41% in [15]; 6.65% in assay [16]; -3.42% in assay [17]; 3.69% in [18]. Besides, the figures for the inhibition in assay [19] and in [20] were 1.2% and -0.23%, respectively.
Turning to `Fc1cccc(COc2ccc(Nc3ncncc3C#Cc3ccccc3)cc2Cl)c1`, the inhibition was 2.58% in assay [1]; -0.38% in assay [2]; 3.43% in assay [3]; 3.88% in assay [4]; 2.67% in [5]; 1.53% in assay [6]. For the same molecule, the inhibition in assay [7] is 1.09%; in assay [8], 1.02%; in [9], -1.52%; in assay [10], 1.58%; in assay [11], -2.79%; in assay [12], -1.37%. The inhibition in assay [13] came to 0.98%; in assay [14] it was 4.56%; in assay [15] it was 11.3%; in assay [16], 6.1%; in [17] it was 4.54%; in assay [18] it was 8.5%. Also, the inhibition was 9.35% in [19] and 7.72% in assay [20].
Regarding `COc1cc(Nc2ncc(-c3ccccc3)o2)cc(OC)c1`, the inhibition is 3.94% in [1]; -2.65% in [2]; -2% in [3]; 8.32% in [4]; 6.87% in assay [5]; 5.4% in assay [6]. The inhibition in [7] is 5.83%; in [8], 0.33%; in assay [9] it was 3.11%; in assay [10] it was 2.1%; in assay [11], 2.45%; in assay [12], -0.24%. The inhibition was -0.57% in [13]; 3.79% in [14]; 3.91% in assay [15]; 2.7% in assay [16]; 4.19% in assay [17]; 4.63% in assay [18]. The inhibition came out at 7.8% in [19] and 12.6% in assay [20].
Consider `CCS(=O)(=O)c1ccc(OC)c(Nc2ncc(-c3cccc(F)c3)o2)c1`, for which the inhibition in assay [1] was 4.78%; in assay [2], -0.63%; in assay [3] it was 0.45%; in assay [4], 5.95%; in [5], 5.75%; in [6], 2.23%. Moreover, the inhibition in assay [7] was 4.91%; in [8] it was 0.49%; in [9], -1.64%; in [10], -1.2%; in assay [11], 0.12%; in assay [12], -0.46%. Moreover, the inhibition in assay [13] was found to be 0%; in assay [14], 15.4%; in [15], 46.8%; in assay [16], 9.53%; in assay [17], 11%; in [18], 6.88%. In addition, the inhibition in assay [19] was found to be 9.91%; in assay [20], 10.8%.

These data come from ChEMBL document CHEMBL1961873, “Compounds: GSK PKIS; Assays: Nanosyn kinase panel” (2012).
